According to PubChem BioAssay (EPA / NIEHS):
Activity calls are given as the source filed them. Rule for the calls: active = hit-call score of the fitted dose curve at least 0.9, where 1 is the maximum; inactive = score below 0.9.

Assays:
[1] = molecular target: CCAAT/enhancer-binding protein beta (Homo sapiens) (UniProt P17676); assay: ATG_C_EBP_CIS: Attagene CIS-FACTORIAL HepG2 Assay for human CCAAT/Enhancer Binding Protein (C/EBP) beta (AID 2282927); conditions: HepG2 Attagene cis-factorial transcription factor reporter; actives raise or lower the signal
Outline: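 Chemical-treated HepG2 cells (24 h) bearing cis-regulated reporter constructs were processed for total RNA, then reverse transcription, PCR amplification, fluorescent primer extension and fragment analysis; gain- and loss-of-signal were fitted against DMSO.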

[2] = ATG_DR4_LXR_CIS: Attagene CIS-FACTORIAL HepG2 Assay for human Liver X Receptor (LXR), DR4 submotif (AID 2282929); conditions: HepG2 Attagene DR4 cis-reporter, mRNA transcription; actives raise or lower the signal
Outline: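 DR4 cis-reporter in HepG2, 24 h exposure. Detection: RT-PCR, 6-FAM labelling, CE fragment analysis. Endpoint fitted bidirectionally, DMSO = baseline.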

[3] = molecular target: Aryl hydrocarbon receptor (Homo sapiens) (UniProt P35869); assay: ATG_Ahr_CIS: Attagene CIS-FACTORIAL HepG2 Assay for human Aryl Hydrocarbon Receptor (Ahr) (AID 2282930); conditions: HepG2 AhR cis-factorial reporter transcription; actives raise or lower the signal
Outline: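 Following 24 h of chemical dosing, transfected HepG2 liver cells with cis-driven reporter units were lysed for RNA; reporter mRNA was quantified via RT-PCR and capillary electrophoresis, and responses fitted bidirectionally from DMSO.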

[4] = ATG_AP_1_CIS: Attagene CIS-FACTORIAL HepG2 Assay for human Activator Protein 1 (AP-1) (AID 2282931); conditions: HepG2 Attagene cis-factorial AP-1 reporter mRNA; actives raise or lower the signal
Outline: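 Cis-regulated reporter units transiently expressed in HepG2 report endogenous transcription-factor activity. Signal: reporter mRNA at 24 h, via RT-PCR and fluorescent capillary electrophoresis. Endpoint derived by bidirectional fitting, DMSO as negative control.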

[5] = ATG_AP_2_CIS: Attagene CIS-FACTORIAL HepG2 Assay for human Activator Protein 2 (AP-2) (AID 2282932); conditions: HepG2 AP-2 cis-reporter, Attagene transcription factor profiling; actives raise or lower the signal
Outline: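 Bidirectional curve fitting against DMSO was applied to reporter mRNA signals from HepG2 cells 24 h after dosing. Cis-promoter reporter units, transiently transfected, were read by RT-PCR plus capillary electrophoresis.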

[6] = ATG_BRE_CIS: Attagene CIS-FACTORIAL HepG2 Assay for human Bone Morphogenetic Protein (BMP) Response Element (BRE) (AID 2282933); conditions: HepG2 BMP response element reporter, Attagene transcription factor profiling; actives raise or lower the signal
Outline: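 Transient MRTU transfection of human HepG2 liver cells; 24 h compound treatment; total RNA isolated, reverse-transcribed, PCR-amplified, 6-FAM labelled, HpaI-cut, capillary electrophoresis. DMSO = negative control/baseline, bidirectional fit.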

[7] = molecular target: Retinoic acid receptor alpha (Homo sapiens) (UniProt P10276); assay: ATG_DR5_RAR_CIS: Attagene CIS-FACTORIAL HepG2 Assay for human Retinoic Acid Receptor Alpha (RARE), DR5 submotif (AID 2282934); conditions: HepG2 Attagene cis-factorial RARE DR5 reporter, mRNA; actives raise or lower the signal;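 for AC50: reporter responds to endogenous RAR alpha beta and gamma in HepG2 not RARA alone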
Outline: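 Transfected HepG2 reporter cells are exposed to chemicals for 24 h. Then RNA is extracted and the DR5 element reporter transcript is measured by RT-PCR and capillary electrophoresis, with bidirectional curve fitting relative to DMSO.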

[8] = molecular target: Transcription factor E2F1 (Homo sapiens) (UniProt Q01094); assay: ATG_E2F_CIS: Attagene CIS-FACTORIAL HepG2 Assay for human E2F Transcription Factor 1 (AID 2282935); conditions: HepG2 Attagene cis-reporter, E2F reporter RNA transcripts; actives raise or lower the signal
Outline: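 Multiplexed cis-reporter assay: HepG2, transient transfection, 24 h dosing, mRNA quantitation by labeled RT-PCR and CE.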

[9] = ATG_E_Box_CIS: Attagene CIS-FACTORIAL HepG2 Assay for human Enhancer Box (E-box) (AID 2282936); conditions: HepG2 E-box cis-reporter transcription, actives raise or lower the signal
Outline: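 Multiplexed CIS reporter system in transiently transfected HepG2 cells measures native transcription factor activity. Reporter RNA after 24 h exposure is profiled by RT-PCR-capillary electrophoresis.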

[10] = ATG_M_61_CIS: Attagene CIS-FACTORIAL HepG2 Assay for M61 Transcription Factor (Internal Marker) (AID 2282937); conditions: HepG2 Attagene CIS-FACTORIAL M61 internal marker reporter; actives raise or lower the signal
Outline: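 Background-control endpoint: HepG2 cells with cis-regulated reporter constructs, 24 h exposure, reporter mRNA detected via fluorescent primer extension and capillary electrophoresis; values from bidirectional fitting with DMSO baseline.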

[11] = ATG_EGR_CIS: Attagene CIS-FACTORIAL HepG2 Assay for human Early Growth Response 1 (EGR1) (AID 2282938); conditions: HepG2 Attagene CIS-FACTORIAL EGR reporter mRNA; actives raise or lower the signal
Outline: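 Endpoint derived by bidirectional fitting versus DMSO vehicle. Method: cis-promoter reporter units transfected into HepG2, 24 h dosing, RNA isolation, RT-PCR with 6-FAM primer extension and HpaI digestion, then capillary electrophoresis fluorescence detection.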

[12] = ATG_M_19_CIS: Attagene CIS-FACTORIAL HepG2 Assay for M19 Transcription Factor (Internal Marker) (AID 2282939); conditions: HepG2 Attagene CIS-FACTORIAL M19 internal marker reporter; actives raise or lower the signal
Outline: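 Transfect HepG2 with MRTU reporter library → dose chemical, 24 h → isolate total RNA, reverse-transcribe with oligo(dT) → PCR, 6-FAM label, HpaI cut (2 h, 37 C) → capillary electrophoresis. Bidirectional fit vs DMSO.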

[13] = ATG_ERE_CIS: Attagene CIS-FACTORIAL HepG2 Assay for Estrogen Response Element (ERE) (AID 2282940); conditions: HepG2 ERE cis-reporter, Attagene RNA transcript; actives raise or lower the signal
Outline: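 Transient MRTU transfection of human HepG2; cis-element promoters; 24 h dosing; total RNA → RT (oligo dT) → PCR → 6-FAM primer extension → HpaI digest → CE fluorescence. Bidirectional fit, DMSO baseline.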

[14] = ATG_Ets_CIS: Attagene CIS-FACTORIAL HepG2 Assay for human Erythroblast Transformation Specific (ETS) (AID 2282941); conditions: HepG2 ETS cis-reporter transcription, actives raise or lower the signal
Outline: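 After transient cis-reporter transfection, HepG2 cells receive test chemical for 24 h. Reporter mRNA levels, measured by RT-PCR and capillary electrophoresis fluorescence, are analysed bidirectionally relative to the DMSO baseline.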

[15] = molecular target: Hepatocyte nuclear factor 3-beta (Homo sapiens) (UniProt Q9Y261); assay: ATG_FoxA2_CIS: Attagene CIS-FACTORIAL HepG2 Assay for human Forkhead box A2 (FOXA2) (AID 2282942); conditions: HepG2 cis-reporter transcription factor activity, 24 h; actives raise or lower the signal
Outline: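 Measured: reporter mRNA induction or loss in HepG2 transiently carrying multiple cis-regulated reporter units, 24 h after dosing. Quantified by RT-PCR plus capillary electrophoresis, normalised to DMSO.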

[16] = ATG_FoxO_CIS: Attagene CIS-FACTORIAL HepG2 Assay for human Forkhead box O (FoxO) (AID 2282943); conditions: HepG2 Attagene cis-reporter, FoxO element, mRNA; actives raise or lower the signal
Outline: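 24 h chemical exposure, HepG2 with transient cis-MRTU transfection. RNA extraction, oligo(dT) RT, reporter-specific PCR, primer-extension labelling, HpaI digestion, CE fragment analysis; bidirectional fit, DMSO baseline.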

[17] = ATG_GATA_CIS: Attagene CIS-FACTORIAL HepG2 Assay for human GATA Binding Protein (AID 2282944); conditions: HepG2 GATA cis-element reporter, Attagene multiplex mRNA; actives raise or lower the signal
Outline: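 Transient MRTU transfection, HepG2, 24 h compound exposure. Total RNA → oligo(dT) RT → PCR → 6-FAM primer extension → HpaI cut → CE. Bidirectional fit vs DMSO.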

[18] = ATG_GLI_CIS: Attagene CIS-FACTORIAL HepG2 Assay for human Zinc Finger Protein GLI1 (AID 2282945); conditions: HepG2, Attagene cis-factorial reporter mRNA, GLI element; actives raise or lower the signal
Outline: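 HepG2 cells transiently transfected with cis-promoter multiplexed reporter units report endogenous transcription factor activity. After 24 h chemical exposure, reporter mRNA was quantified by RT-PCR, 6-FAM labelling, HpaI digestion and capillary electrophoresis, with bidirectional fitting against DMSO.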

[19] = ATG_CMV_CIS: Attagene CIS-FACTORIAL HepG2 Assay for human CMV (Internal Marker) (AID 2282928); conditions: HepG2 CMV promoter reporter, transcription factor profiling; actives raise or lower the signal;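 note: endpoint acts as a background internal control marker rather than a target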
Outline: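 Cell system: HepG2, transiently transfected multiple reporter units under cis promoters. Exposure: 24 h. Detection: RT-PCR, FAM labeling, HpaI digestion, capillary electrophoresis. Analysis: bidirectional, DMSO baseline.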

Measured: AC50

Chain of Hepatocyte nuclear factor 3-beta (Homo sapiens) (Q9Y261 whole entry, looked up): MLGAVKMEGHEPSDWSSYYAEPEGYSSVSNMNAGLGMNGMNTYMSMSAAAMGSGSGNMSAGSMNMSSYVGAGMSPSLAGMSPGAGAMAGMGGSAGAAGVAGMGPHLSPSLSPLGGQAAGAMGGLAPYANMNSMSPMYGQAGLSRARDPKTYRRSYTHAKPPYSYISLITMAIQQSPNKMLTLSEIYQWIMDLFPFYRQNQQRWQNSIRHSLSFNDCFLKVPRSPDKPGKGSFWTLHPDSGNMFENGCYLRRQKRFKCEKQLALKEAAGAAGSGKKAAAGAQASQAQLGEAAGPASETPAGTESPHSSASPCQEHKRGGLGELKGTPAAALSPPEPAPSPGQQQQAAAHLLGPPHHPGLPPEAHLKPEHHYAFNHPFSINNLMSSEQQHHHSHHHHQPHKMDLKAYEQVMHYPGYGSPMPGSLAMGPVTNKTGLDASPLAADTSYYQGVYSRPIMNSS
Chain of Retinoic acid receptor alpha (Homo sapiens) (P10276 whole entry, looked up): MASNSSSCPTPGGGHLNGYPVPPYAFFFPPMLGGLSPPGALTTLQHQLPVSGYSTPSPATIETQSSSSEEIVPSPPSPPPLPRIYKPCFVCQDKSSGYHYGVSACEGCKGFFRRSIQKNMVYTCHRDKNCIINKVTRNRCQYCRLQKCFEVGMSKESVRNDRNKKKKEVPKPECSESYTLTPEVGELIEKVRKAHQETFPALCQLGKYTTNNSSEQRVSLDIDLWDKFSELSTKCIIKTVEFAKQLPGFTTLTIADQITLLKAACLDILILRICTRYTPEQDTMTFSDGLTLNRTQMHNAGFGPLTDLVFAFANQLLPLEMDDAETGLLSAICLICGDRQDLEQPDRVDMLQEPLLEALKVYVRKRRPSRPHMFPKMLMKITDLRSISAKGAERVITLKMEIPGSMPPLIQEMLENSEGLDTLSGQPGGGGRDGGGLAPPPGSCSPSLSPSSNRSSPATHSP
Chain of CCAAT/enhancer-binding protein beta (Homo sapiens) (P17676 whole entry, looked up, the tested form may be a part): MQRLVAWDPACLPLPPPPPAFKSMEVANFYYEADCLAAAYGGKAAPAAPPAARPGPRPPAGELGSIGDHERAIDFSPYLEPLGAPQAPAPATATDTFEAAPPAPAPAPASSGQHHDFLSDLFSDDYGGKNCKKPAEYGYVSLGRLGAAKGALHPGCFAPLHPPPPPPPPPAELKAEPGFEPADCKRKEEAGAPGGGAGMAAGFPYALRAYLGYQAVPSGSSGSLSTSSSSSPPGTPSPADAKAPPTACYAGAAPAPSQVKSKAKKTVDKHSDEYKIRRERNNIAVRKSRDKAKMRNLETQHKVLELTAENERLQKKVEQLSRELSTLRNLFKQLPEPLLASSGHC
Chain of Aryl hydrocarbon receptor (Homo sapiens) (P35869 whole entry, looked up): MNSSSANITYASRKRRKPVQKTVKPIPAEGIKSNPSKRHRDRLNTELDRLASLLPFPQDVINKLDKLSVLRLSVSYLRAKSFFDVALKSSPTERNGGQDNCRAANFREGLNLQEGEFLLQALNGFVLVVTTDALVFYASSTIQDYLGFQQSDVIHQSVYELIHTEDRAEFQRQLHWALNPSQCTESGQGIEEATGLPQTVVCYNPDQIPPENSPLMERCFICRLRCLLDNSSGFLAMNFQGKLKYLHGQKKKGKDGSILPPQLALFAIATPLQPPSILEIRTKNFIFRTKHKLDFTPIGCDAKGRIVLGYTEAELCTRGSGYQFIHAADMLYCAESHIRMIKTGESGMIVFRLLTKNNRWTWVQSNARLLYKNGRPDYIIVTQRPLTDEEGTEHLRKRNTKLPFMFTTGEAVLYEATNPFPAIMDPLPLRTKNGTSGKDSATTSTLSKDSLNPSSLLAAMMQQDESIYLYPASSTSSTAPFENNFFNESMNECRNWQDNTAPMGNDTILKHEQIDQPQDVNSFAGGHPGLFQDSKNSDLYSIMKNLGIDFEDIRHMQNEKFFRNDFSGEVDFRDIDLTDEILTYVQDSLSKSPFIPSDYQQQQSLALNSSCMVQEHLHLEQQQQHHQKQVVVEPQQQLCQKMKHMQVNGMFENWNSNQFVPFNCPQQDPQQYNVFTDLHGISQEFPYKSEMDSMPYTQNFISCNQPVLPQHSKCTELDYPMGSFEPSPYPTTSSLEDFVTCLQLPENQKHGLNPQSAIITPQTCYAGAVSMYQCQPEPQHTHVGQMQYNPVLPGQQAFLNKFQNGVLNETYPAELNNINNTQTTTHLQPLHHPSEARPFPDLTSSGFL
Chain of Transcription factor E2F1 (Homo sapiens) (Q01094 whole entry, looked up): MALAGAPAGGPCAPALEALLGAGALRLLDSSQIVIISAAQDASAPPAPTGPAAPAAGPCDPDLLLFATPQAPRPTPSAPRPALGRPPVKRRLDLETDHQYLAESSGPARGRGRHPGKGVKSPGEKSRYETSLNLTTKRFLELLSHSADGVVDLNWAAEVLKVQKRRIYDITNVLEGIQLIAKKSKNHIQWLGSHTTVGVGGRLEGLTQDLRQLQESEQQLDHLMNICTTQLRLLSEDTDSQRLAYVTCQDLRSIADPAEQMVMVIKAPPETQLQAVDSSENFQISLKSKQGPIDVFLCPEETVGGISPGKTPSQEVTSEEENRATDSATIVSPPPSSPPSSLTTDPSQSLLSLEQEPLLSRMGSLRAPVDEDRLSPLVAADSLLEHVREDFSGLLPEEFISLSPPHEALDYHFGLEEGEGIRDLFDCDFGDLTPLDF

O=C(Nc1ccc2c(O)c(N=Nc3ccc(N=Nc4ccc(S(=O)(=O)O)cc4)cc3)c(S(=O)(=O)O)cc2c1)c1ccccc1
active: [6] 66.8 µM
inactive: [1] | [2] | [3] | [4] | [5] | [7] | [8] | [9] | [10] | [11] | [12] | [13] | [14] | [15] | [16] | [17] | [18]

OC[C@H]1O[C@@H](Oc2ccc(O)cc2)[C@H](O)[C@@H](O)[C@@H]1O
inactive: [1] | [19] | [2] | [3] | [4] | [6] | [7] | [8] | [9] | [10] | [11] | [12] | [13] | [14] | [15] | [16] | [17] | [18]

Nc1c(Cl)cc(Cl)cc1[N+](=O)[O-]
active: [19] 69.1 µM | [9] 92 µM
inactive: [1] | [2] | [3] | [6] | [7] | [8] | [10] | [11] | [12] | [13] | [14] | [15] | [16] | [18]

CCCCCCCCCCCC(=O)OCC(O)CO (configuration not stated)
inactive: [1] | [19] | [2] | [5] | [6] | [9] | [10] | [11] | [12] | [13] | [14] | [15] | [17] | [18]
active: [3] 21.3 µM | [4] 158 µM | [7] 100 µM

C[Si](C)(C)O[Si](C)(C)C
inactive: [1] | [19] | [2] | [3] | [4] | [5] | [6] | [7] | [8] | [9] | [10] | [11] | [12] | [14] | [15] | [16] | [17] | [18]

CN(C)CCOc1ccc(/C(=C(/CCCl)c2ccccc2)c2ccccc2)cc1
active: [2] 1.99 µM
inactive: [1] | [19] | [3] | [4] | [5] | [6] | [7] | [9] | [10] | [11] | [12] | [14] | [15] | [16] | [17] | [18]

CCCSc1ccc2nc(NC(=O)OC)[nH]c2c1
inactive: [1] | [19] | [2] | [4] | [5] | [6] | [7] | [8] | [9] | [10] | [11] | [12] | [14] | [15] | [16] | [17] | [18]

c1ccc2cc(Nc3ccc(Nc4ccc5ccccc5c4)cc3)ccc2c1
active: [3] 4 µM
inactive: [1] | [19] | [2] | [4] | [5] | [6] | [7] | [9] | [10] | [11] | [12] | [14] | [15] | [16] | [17] | [18]

CCCCCCCCCCCCCCCC(=O)OC/C=C(C)/C=C/C=C(C)/C=C/C1=C(C)CCCC1(C)C
inactive: [1] | [19] | [2] | [3] | [4] | [5] | [6] | [7] | [8] | [9] | [10] | [11] | [12] | [14] | [15] | [16] | [18]

O=C1c2ccccc2C(=O)c2c(O)ccc(O)c21
active: [19] 3.02 µM | [3] 0.296 µM | [9] 3.7 µM
inactive: [1] | [2] | [4] | [5] | [6] | [7] | [8] | [10] | [11] | [12] | [14] | [15] | [17] | [18]
